Shiga inhibitor: blocks Shiga toxin action in Vero cells; Vero cells, Shiga toxin protein synthesis inhibition reporter; inhibition, % at 38.7 µM; 290,000 tested, 9.2% active; AID 2315; in the data active = inhibition mostly above about 28%, no sharp cut-off; inactive = mostly below about 43%
NS1 inh: blocks influenza NS1 protein function; Potency, µM (highest dose often 46.1 µM); 270,000 tested, 0.4% active; calls by dose curve; also: actives are rising curves; nearly all actives have a fitted effect of over 50% in size
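Growth recovery, yeast-based: influenza A NS1 expressed in S. cerevisiae causes slow growth, and suppressors are detected by OD600. The parent strain without NS1 is used as positive control.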
Giardia FBPA inh: Giardia lamblia aldolase inhibition | purified Giardia FBPA | Potency, µM (highest dose often 59.6 µM), usual class: inhibitors | 290,000 tested, 0.71% active | AID 2451; also: nearly all actives have a fitted effect of over 55% in size
Target sequence (A8B2U2 whole entry, looked up): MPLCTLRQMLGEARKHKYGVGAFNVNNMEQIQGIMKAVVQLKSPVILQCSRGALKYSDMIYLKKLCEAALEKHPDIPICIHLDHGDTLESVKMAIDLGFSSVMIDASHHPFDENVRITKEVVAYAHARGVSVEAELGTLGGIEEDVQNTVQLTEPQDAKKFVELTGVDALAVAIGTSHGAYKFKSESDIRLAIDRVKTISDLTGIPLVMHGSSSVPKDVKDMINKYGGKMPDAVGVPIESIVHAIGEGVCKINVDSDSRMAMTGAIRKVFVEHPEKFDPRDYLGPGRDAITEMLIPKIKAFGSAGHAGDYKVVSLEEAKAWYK
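Giardia FBPA (40 nM reagent) was preincubated 10 min at RT with compound (up to 57.5 uM final), then substrate plus GAPDH/TPI/NAD/arsenate coupling system with diaphorase/resazurin was added; resorufin fluorescence (525/598 nm) was read after 20 min.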
Cycloheximide cs: counter-screen hit for Shiga toxin inhibitors, cycloheximide; max response, %; cell reporter, cycloheximide protein synthesis inhibition counterscreen; AID 2314; 300,000 tested, 12% active; in the data active = max response mostly above about 13%, no sharp cut-off; inactive = mostly below about 14%; also: read at 38.3 µM for the half of the compounds with a filed dose
LmPK inhibitor: blocks Leishmania mexicana pyruvate kinase activity; 290,000 tested, 0.37% active; purified LmPK, Kinase-Glo ATP luminescence, 1 h; Potency, µM (top dose mostly 57.5 µM), hits mostly inhibitors; AID 1721
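In 50 mM imidazole pH 7.2 with 7 mM MgCl2, LmPK (0.1 nM) turned over PEP (0.5 mM) and ADP (0.1 mM) for 1 h at room temperature. Luciferase read-out of ATP.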
Each line names hits and unclear results; the compound was inactive in the other large screens. In the library only some 14% were active in any assay of this set; here they are far more common. Unless noted, calls follow the shape of the dose curve; as a rule, active = well fitted curve in the direction sought with a large enough effect; inconclusive = small, poorly fitted or top-dose-only effect, or another doubt; inactive = no such curve, though single readings can be large; an effect the other way counts as inactive or inconclusive.

Cc1cc(SCc2cccc(C(F)(F)F)c2)nc(=O)[nH]1	none
C/C(=N\NC(=O)c1cc(-c2ccc(C)s2)nc2ccccc12)c1cccnc1	Cycloheximide cs 22 (no result: Giardia FBPA inh)
COc1ccc(C(=O)Nc2ccccc2)cc1NC(=O)c1cccs1	none (no result: Giardia FBPA inh)
Cc1cccc(NC(=O)NC2CCCc3ccccc32)c1 (stereo unspecified)	none
N#Cc1sc2nc3c(cc2c1N)CCCC3	Cycloheximide cs 23
COc1ccc(CNC(=O)COC(=O)c2n[nH]c3ccccc23)cc1	none
O=C(CNS(=O)(=O)c1cccs1)N1CCN(c2ccccc2F)CC1	Shiga inhibitor 71, Cycloheximide cs 35
c1ccc(-c2ccc(-c3ccc(C4=NCCN4)cc3)o2)cc1	none (no result: Shiga inhibitor, Giardia FBPA inh, Cycloheximide cs, LmPK inhibitor)
CSC1=NCCN1C(=O)c1ccc(C)cc1	none
O=C(c1ccccc1)c1cnc[nH]1	Cycloheximide cs 13
COc1cccc(-c2nc(=S)c3c(o2)CCCC3)c1	Shiga inhibitor 120, Giardia FBPA inh inconclusive, Cycloheximide cs 42
O=C1OC(OC(=O)c2cccnc2Nc2cccc(C(F)(F)F)c2)c2ccccc21 (stereo unspecified)	none (no result: NS1 inh, LmPK inhibitor)
Cc1ccc(C(=O)Nc2cc3c(cc2Cl)OCCCO3)cc1	Shiga inhibitor 64.5, Cycloheximide cs 49.8
Cc1ccsc1C(=O)Nc1nnc(-c2ccco2)o1	Cycloheximide cs 18.1
Cn1cccc1C(=O)N1CCC2(CC1)CN(Cc1ccc(C#N)cc1)C2	none (no result: Shiga inhibitor, NS1 inh, Cycloheximide cs, LmPK inhibitor)
CC(=O)Nc1ccc(C2=NN(CC#N)C(=O)SC2)cc1	none
O=C(NC(=S)NCC1CCCO1)c1ccc([N+](=O)[O-])cc1 (stereo unspecified)	none
C=C[C@@]1(C)CC(=O)[C@]2(O)[C@@]3(C)[C@H](O)CCC(C)(C)[C@@H]3[C@H](O)[C@H](OC(C)=O)[C@@]2(C)O1	none (no result: NS1 inh, LmPK inhibitor)
Cc1cccc(NC(=S)Nc2cccc3ccccc23)c1	Shiga inhibitor 95.3, Cycloheximide cs 32.0
Cc1ccc(C(=O)c2c[nH]cc2-c2ccccc2)cc1	Cycloheximide cs 17
O=C(NNC(=S)Nc1ccc(Cl)cc1Cl)C1CC1	Cycloheximide cs 26
COc1ccccc1NC=C1C(=O)OC(C)(C)OC1=O	Shiga inhibitor 82.0, Cycloheximide cs 36.5
O=C(CSc1ccc(Br)cc1)N1CCOCC1	Shiga inhibitor 46, Cycloheximide cs 27
Cc1occc1-c1nnc(SCCCC(=O)c2ccc(F)cc2)n1C	none
CC(=O)Nc1cccc(-n2nnc(SCC(N)=O)n2)c1	none
COc1ccc(C2(C)NC(=O)N(CC(=O)NCc3ccccc3)C2=O)cc1OC (stereo unspecified)	none
CC(CS(=O)(=O)c1ccc2c(c1)NC(=O)CS2)C(=O)NCc1ccccc1Cl (stereo unspecified)	none
O=c1[nH]c2ccccc2c2ccccc12	none
O=S(=O)(c1ccccc1)C1(C2CC(c3ccccc3)=NO2)CC(O)C1 (stereo unspecified)	Cycloheximide cs 11.5
O=C(NC1CC1)c1ccc(-c2nc3ccccc3s2)s1	Shiga inhibitor 38, LmPK inhibitor inconclusive
O=C(NCCCc1ccccc1)c1ccccc1O	Shiga inhibitor 60, Cycloheximide cs 54
c1ccc(-c2cccc(N3CCC4(CCNCC4)CC3)c2)cc1	none (no result: Shiga inhibitor, NS1 inh, Cycloheximide cs, LmPK inhibitor)
Cc1ccc(C(=O)c2oc3ccccc3c2N)cc1	Shiga inhibitor 74, Cycloheximide cs 20
CCOc1ccc(/C=C/C(=O)C(C(N)=O)=C2SCCS2)cc1	Shiga inhibitor 57, Cycloheximide cs 34
CCN1CCN(CC#CCOc2ccccc2OC)CC1	Giardia FBPA inh inconclusive (no result: Shiga inhibitor)
C/C=C(\C)C(=O)N[C@@H](c1ccccc1)[C@@H](O)C(=O)O[C@H]1C[C@@]2(O)[C@@H](OC(=O)c3ccccc3)C3[C@](C)(C(=O)[C@H](OC(C)=O)C(=C1C)C2(C)C)[C@@H](O)C[C@H]1OC[C@@]31OC(C)=O (stereo partly specified)	none
Cc1occc1C(=O)OCC(=O)Nc1ccc(F)cc1	Cycloheximide cs 36.2
Cc1ccc2c(c1)cc(CN(Cc1ccco1)C(=O)COc1ccccc1)c1nnnn12	Shiga inhibitor 65, Cycloheximide cs 26
Cc1nc2cc(NC(=O)N3c4ccccc4CC3C)ccc2o1 (stereo unspecified)	Shiga inhibitor 73, Giardia FBPA inh inconclusive, Cycloheximide cs 42
CN1CCN(Cc2c(O)ccc3cc(Br)ccc23)CC1	none (no result: NS1 inh)
CCN(CC)CCN1C(=O)C(=O)/C(=C(/O)c2ccc(OC)cc2)C1c1cccs1 (stereo unspecified)	Shiga inhibitor 66.5, NS1 inh inconclusive, Cycloheximide cs 57.9 (no result: Giardia FBPA inh)
O=C(Cc1ccccc1)c1nnc(-c2ccccc2)o1	Cycloheximide cs 14
CC(c1ccco1)N(C(=O)c1ccccc1NS(=O)(=O)c1ccc(Cl)c([N+](=O)[O-])c1)c1ccccn1 (stereo unspecified)	Shiga inhibitor 39.3
CSc1ccc(NC(=O)N2CCC(C(=O)c3ccc(F)cc3)CC2)cc1	none
CN(C)c1ccc(NC(=O)c2cccc(N3C(=O)C4C5C=CC(C5)C4C3=O)c2)cc1 (stereo unspecified)	Cycloheximide cs 62
C/C(=N\NC(=O)c1nonc1N)c1cccs1	Shiga inhibitor active, Giardia FBPA inh inconclusive, Cycloheximide cs 23.1
CCCCCCCC(=O)N/N=C(/C)c1c(O)cc(C)oc1=O	none
CCOC(=O)N1CCN(C(=O)CCSc2ccc(C)cc2)CC1	Shiga inhibitor active, Cycloheximide cs 8.6
COc1ccc(CCN(C)C(=O)c2cc(-c3ccccc3)nc3ccccc23)cc1OC	none (no result: Giardia FBPA inh)
COCCNC(=O)CCC1CCN(Cc2ccc(-c3ccccc3)cc2)CC1	none
O=C(O)C[C@@H](C(=O)O)c1ccccc1[N+](=O)[O-]	none (no result: Shiga inhibitor, Giardia FBPA inh, Cycloheximide cs, LmPK inhibitor)
COc1ccc(OC)c(CNS(=O)(=O)c2c(C)nc3scc(C)n3c2=O)c1	none
COc1ccc(NC(C)=O)cc1C	none (no result: NS1 inh)
O=C(O)CNC(=O)c1ccc2c(c1)OCCO2	none
COc1cc(NS(=O)(=O)c2csc(C(N)=O)c2)cc(OC)c1	none
CCOC(=O)N/N=C(\C)c1cccs1	Shiga inhibitor 95.9, Cycloheximide cs 34.7 (no result: NS1 inh)
Cc1nc(C)c(-c2ccc(SCc3ccc(Cl)cc3)nn2)s1	none
CCn1c(=N)n(CC(=O)c2ccc(Cl)c(Cl)c2)c2ccccc21	Shiga inhibitor 74, Cycloheximide cs 40
COCCCN1C(=O)c2ccc(C(=O)Nc3ccc(C)cc3C)cc2C1=O	none
C[C@@H](SCc1ccccc1)C(=O)O	none (no result: Shiga inhibitor, Giardia FBPA inh, Cycloheximide cs, LmPK inhibitor)
CCOC(=O)[C@H](CCc1ccccc1)N[C@@H](C)C(=O)N1[C@H](C(=O)O)C[C@H]2CCCC[C@@H]21	none (no result: Shiga inhibitor, NS1 inh, Cycloheximide cs, LmPK inhibitor)
Cc1ccc(NC(=O)Nc2cccc([N+](=O)[O-])c2)nc1	Shiga inhibitor 85.1, Cycloheximide cs 20.3 (no result: NS1 inh)
CCOc1ccc2nc(N3C(=O)CNC3=S)sc2c1	Shiga inhibitor 46, Cycloheximide cs 35, LmPK inhibitor inconclusive
COc1ccc(C(=O)O)cc1OC	none (no result: Shiga inhibitor, NS1 inh, Cycloheximide cs, LmPK inhibitor)
CSc1nnc(-c2ccco2)c(-c2ccco2)n1	Giardia FBPA inh 3.5µM
CC(C)C(=O)N1CCN(c2ccc(NC(=O)c3ccc([N+](=O)[O-])o3)cc2Cl)CC1	Giardia FBPA inh inconclusive (no result: NS1 inh)

Compound activity from PubChem.
